The results in this text go back to the supplement of paper PMC4840960.

The structures appear in SMILES notation. Structures can show the parent of a compound that is named as a salt. Unmarked numbers belong to inactive results.

The assay deals with E18 rat cortical neuron-glia co-culture. Briefly: myelination (MBP fiber length per Olig2+ nucleus), % of 1 µM DAPT response (DMSO = 0) (% of DAPT); higher = more myelination, active = 50 or more. To be noted: 5 µM; treatment time: 8 days (DIV5-DIV13). Summed up:
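Rat cortical co-cultures from E18 tissue were dissociated with papain and plated at 20,000 cells/well on 96-well plates coated with poly-d-lysine/laminin. From DIV5 to DIV13, library compounds were added at 1 or 5 µM in myelination medium. After fixation in 4 % paraformaldehyde, cultures were immunostained for MBP and Olig2 and counterstained with DAPI, and four 10X fields were analysed in each of duplicate wells. The myelination value is the length of continuous straight MBP fibers per Olig2+ nucleus, normalised so that 0.1 % DMSO is 0 and a 1 µM positive control is 100.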
With `CN/C(=N\CCSCc1nc[nH]c1C)NC#N` [Cimetidine], the myelination was -6.66. Take `COc1cc(C(=O)NC2CCCNC2)cc(OC)c1OC` (configuration not stated) [Troxipide]: the myelination is -5. Turning to `CCc1cc(C(N)=S)ccn1` [Ethionamide], the myelination is 3.35.

Turning to `COc1ccccc1N1CCN(CCCNc2cc(=O)n(C)c(=O)n2C)CC1` [Urapidil], the myelination is -23.7. Consider `COc1ccc(Cl)cc1C(=O)NCCc1ccc(S(=O)(=O)NC(=O)NC2CCCCC2)cc1` [Glyburide], for which the myelination was -10.7.

Regarding `O=C1CCC(N2C(=O)c3ccccc3C2=O)C(=O)N1` (configuration not stated) [Thalidomide], the myelination is 4.71.

Regarding `COc1ccccc1OCC(O)CN1CCN(CC(=O)Nc2c(C)cccc2C)CC1` (configuration not stated) [Ranolazine], the myelination was -22.5. Take `CC(=O)O[C@@]12CO[C@@H]1C[C@H](O)[C@@]1(C)C(=O)[C@H](O)C3=C(C)[C@@H](OC(=O)[C@H](O)[C@@H](NC(=O)OC(C)(C)C)c4ccccc4)C[C@@](O)([C@@H](OC(=O)c4ccccc4)[C@H]21)C3(C)C` [Docetaxel]: the myelination is 257 (active). On to `CCCCC(=O)N(Cc1ccc(-c2ccccc2-c2nnn[nH]2)cc1)[C@H](C(=O)O)C(C)C` [Valsartan], for which the myelination is -17.4.

As for `CN(C)CCc1c[nH]c2ccc(C[C@H]3COC(=O)N3)cc12` [Zolmitriptan], the myelination was -14.6. On to `CC(=O)CCCCn1c(=O)c2c(ncn2C)n(C)c1=O` [Pentoxifylline], for which the myelination was -23.8.

Regarding `NS(=O)(=O)c1cc2c(cc1C(F)(F)F)NC(Cc1ccccc1)NS2(=O)=O` (configuration not stated) [Bendroflumethiazide], the myelination was -27.7.

Regarding `CN(CCOc1ccc(NS(C)(=O)=O)cc1)CCc1ccc(NS(C)(=O)=O)cc1` [Dofetilide], the myelination was -13.2. Regarding `COc1cc(-c2ccc(=O)[nH]n2)ccc1OC(F)F` [Zardaverine], the myelination was -42.4.

Regarding `O=C(O)c1cc(-c2ccc(F)cc2F)ccc1O` [Diflunisal], the myelination was 6.86.

`S=c1[nH]cnc2nc[nH]c12` [Mercaptopurine]: the myelination was -50.2. Take `C[C@H]1C[C@H]2[C@@H]3CCC4=CC(=O)C=C[C@]4(C)[C@@]3(Cl)[C@@H](O)C[C@]2(C)[C@@]1(O)C(=O)CO` [Beclomethasone]: the myelination was -7.92. As to `CC1(C)S[C@@H]2[C@H](NC(=O)[C@H](N)c3ccccc3)C(=O)N2[C@H]1C(=O)O` [Ampicillin], the myelination was -18.9. On to `Nc1nc(=O)[nH]cc1F` [Flucytosine], for which the myelination was -9.52. Under `CC(=O)O[C@H]1C[C@@H]2CC[C@@H]3[C@H](CC[C@@]4(C)[C@H]3C[C@H]([N+]3(C)CCCCC3)[C@@H]4OC(C)=O)[C@@]2(C)C[C@@H]1N1CCCCC1` [Vecuronium Bromide] stands -9.35; under `OCCOCCN1CCN(C(c2ccccc2)c2ccc(Cl)cc2)CC1` (configuration not stated) [Hydroxyzine pamoate salt], -24.4; under `COc1cc(C)c(/C=C/C(C)=C/C=C/C(C)=C/C(=O)O)c(C)c1C` [Acitretin], 12.

With `NS(=O)(=O)Cc1noc2ccccc12` [Zonisamide], the myelination was -30.8. Under `COC(=O)C1=C(C)NC(C)=C(C(=O)OC2CCCN(Cc3ccccc3)C2)C1c1cccc([N+](=O)[O-])c1` (configuration not stated) [Benidipine] stands -63; under `CC(C)Oc1ccc2c(=O)c(-c3ccccc3)coc2c1` [Ipriflavone], -7.62; under `Cc1nc(=O)c2cc(CN(C)c3ccc(C(=O)N[C@@H](CCC(=O)O)C(=O)O)s3)ccc2[nH]1` [Raltitrexed], 591 (active). Under `Cc1cn([C@H]2C[C@H](N=[N+]=[N-])[C@@H](CO)O2)c(=O)[nH]c1=O` [Zidovudine] stands -21.5.
